# Screens from PubChem BioAssay.
# Shown are actives, neighbours in structure and some others; about 2.8% of the full set was active somewhere.
# SENP6 inh = inhibitors of human SENP6 protease; Recombinant SENP6 catalytic domain, aminoluciferin luminescence; 330,000 compounds, 1.8% hits; AID 2599; inhibition, % at 10 µM;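 active = inhibition above about 50% at the single tested dose, limit read from the data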;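 also: plate controls were DMSO wells with enzyme for no effect and DMSO wells lacking enzyme for full effect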
# HSP90 refold inh = blocks HSP90-mediated luciferase refolding in reticulocyte lysate | Rabbit reticulocyte lysate, luciferase refolding luminescence, 3 h | 290,000 compounds, 0.91% hits | inhibition, % at 5.6 µM;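 active = inhibition above the screen-wide mean plus 3 SD, computed separately per campaign, cut at about 16% in these data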;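 also: 0% = DMSO wells and 100% = 60 µM geldanamycin wells; inhibitors lower the luminescence because luciferase stays unfolded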
# SENP8 block-1 = inhibitors of human SENP8 protease; Q96LD8; purified SENP8, Z-RLRGG-aminoluciferin cleavage, luminescence; inhibition, % at 10 µM; 330,000 compounds, 1.2% hits; in the data active = inhibition above about 50%
# Target sequence (Q96LD8 whole entry, looked up): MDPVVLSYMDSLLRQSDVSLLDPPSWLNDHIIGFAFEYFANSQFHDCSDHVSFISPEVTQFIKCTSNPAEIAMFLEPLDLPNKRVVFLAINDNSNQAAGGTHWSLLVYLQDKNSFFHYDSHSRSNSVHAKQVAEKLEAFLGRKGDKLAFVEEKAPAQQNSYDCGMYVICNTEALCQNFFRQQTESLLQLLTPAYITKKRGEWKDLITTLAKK
# SENP8 block-2 = SENP8 (human) protease inhibition. Q96LD8. recombinant SENP8, Nedd8 substrate fluorescence. inhibition, % at 20 µM. 360,000 compounds, 0.64% hits; in the data active = inhibition mostly above about 40%, no sharp cut-off; inactive = mostly below about 27%
# SENP7 block = SENP7 protease inhibition | inhibition, % at 5 µM | recombinant SENP7, Z-RLRGG-aminoluciferin luminescence, 40 min | 330,000 compounds, 1.5% hits | Q9BQF6;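 active = inhibition above about 50% at the single test dose, limit read from the data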;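 also: plate controls were DMSO with enzyme for no effect and no enzyme buffer wells for full effect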
# Target sequence (Q9BQF6 706-1050 limits assumed): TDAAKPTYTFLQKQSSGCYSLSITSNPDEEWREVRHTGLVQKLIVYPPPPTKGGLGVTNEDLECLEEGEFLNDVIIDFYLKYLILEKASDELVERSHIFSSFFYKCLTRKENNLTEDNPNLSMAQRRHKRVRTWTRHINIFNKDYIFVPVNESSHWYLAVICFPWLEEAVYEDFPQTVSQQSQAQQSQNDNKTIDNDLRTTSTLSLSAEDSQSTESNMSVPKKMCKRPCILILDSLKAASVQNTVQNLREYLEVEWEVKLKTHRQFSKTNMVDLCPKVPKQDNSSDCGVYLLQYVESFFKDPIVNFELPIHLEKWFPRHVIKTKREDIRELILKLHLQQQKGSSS
# An asterisk follows results filed as active; · = no result given.
SMILES,SENP6 inh,HSP90 refold inh,SENP8 block-1,SENP8 block-2,SENP7 block
COc1cc(/C=C2/C(=O)NN(c3ccc(C)c(Cl)c3)C2=O)cc([N+](=O)[O-])c1O,1,1,3,50*,4
Cc1cc(C)nc(SCc2csc(-c3ccccc3)n2)n1,60*,4,30,11,38
COc1cccc(/C=N/N=C(\N)c2nonc2N)c1O,21,-2,15,18,78*
CCSc1nnc(N2C(=O)C(O)=C(C(=O)c3ccco3)C2c2cccc(OC)c2)s1 (stereo unspecified),-3,2,-3,-53,1
Cc1cc(C)nc(N2CCCC(C(=O)NCc3ccccc3F)C2)n1 (stereo unspecified),-14,0,0,-29,3
Cc1c(=O)n(OCc2ccccn2)c2ccccc2[n+]1[O-],-7,5,-12,-108,-7
Cc1ccc(C(=O)COC(=O)c2cccc(O)c2)s1,93*,·,83*,-4,95*
CCCCn1c(SCc2cccc([N+](=O)[O-])c2)nc2ccsc2c1=O,-5,7,0,17,0
COc1ccc(C(=O)NCCn2cc(SCC(=O)Nc3nnc(C)s3)c3ccccc32)cc1,26,17*,3,8,-1
CCCCC(=Nc1ccc(N)cc1)C1=C(O)C(C(=O)OC)C(C)(C)CC1=O (stereo unspecified),14,5,-2,54*,6
Cc1ccccc1-c1noc(-c2ccccc2C(=O)O)n1,8,-5,-7,10,3
Cc1cc(/C=N/Nc2ccc([N+](=O)[O-])cn2)c(C)n1-c1ccccc1,-7,16*,3,35,7
Nc1nc(N)nc(Cc2ccccc2O)n1,-4,·,1,6,-7
CN1C(=O)/C(=C/c2ccc(-c3ccccc3[N+](=O)[O-])o2)SC1=Nc1ccc(Cl)c(C(=O)O)c1,·,4,·,42*,·
Cc1cccn2cc(-c3ccc(S(=O)(=O)N4CCCCC4)cc3)nc12,33,0,16,-361,38
COc1ccccc1NCCC(=O)OCC(=O)Nc1ccccc1F,11,·,6,6,-2
CC(C)Cn1[nH]c2c3c(ccc2c1=O)C(=O)c1ccccc1C3=O,27,-1,7,43*,7
O=c1cc(CCl)nc(Cc2c(Cl)cccc2Cl)[nH]1,-10,·,-9,8,12
Cc1ccc(C(=O)N2C(=O)c3cccc(N)c3C2=O)o1,82*,0,-2,-108,4
CC(=O)Nc1ccc(SCC(=O)c2cc(C)n(Cc3cccs3)c2C)cc1,-11,3,-4,10,2
Cc1ccccc1/C=N\NC(=O)c1csnn1,19,-1,-6,20,-1
COc1cccc2cc(-c3ccccc3)c(=O)oc12,42,-3,66*,-74,75*
C[C@@H]1CCC[C@@]2(O[C@H](CCO)C[C@@H](O)[C@@H]2O)O1,-14,0,3,12,5
O=C(Nc1nccs1)c1ccc(-c2ccccc2[N+](=O)[O-])o1,38,5,-10,-21,25
Cc1c(C(=O)O/N=C(\N)c2ccccn2)cccc1[N+](=O)[O-],79*,8,78*,6,85*
SMILES,SENP6 inh,HSP90 refold inh,SENP8 block-1,SENP8 block-2,SENP7 block
C/C(=N\NC(=O)c1cc2ccccc2cc1O)c1cc2ccccc2o1,10,-2,-9,-132,-9
O=C(N=Nc1c(O)[nH]c2ccc([N+](=O)[O-])cc12)c1ccccc1Cl,-16,1,-2,28,9
O=C(CCCC(=O)c1ccccc1)NCCc1ccccc1,5,-3,3,27,1
Cc1cc(C)cc(-n2cccc2/C=C2/C(=N)N3C(=NC2=O)SN=C3S(C)(=O)=O)c1,21,5,17,-49,-2
CC1CCCN(CC(O)CN2CCN(CC(O)CN3CCCC(C)C3)C(C)C2)C1 (stereo unspecified),·,·,·,23,·
COCCN1C(=O)/C(=C/c2ccc(N3CCCC3)cc2)SC1=S,0,0,5,44*,9
O=c1c(O)cccc2cc(O)c(O)c(O)c12,-52,-1,6,60*,-3
COc1ccc(-c2ccc(/C=C3\C(=O)N(c4ccccc4)N=C3c3ccccc3)o2)c([N+](=O)[O-])c1,-8,3,4,46*,3
COc1ccc(/C=C2/SC(=S)N(CCC(=O)N3CCN(C)CC3)C2=O)cc1,-8,-3,-20,37*,-14
Cc1cc(C)c(S(=O)(=O)/N=C2/C=C(Sc3ncn[nH]3)C(=O)c3ccccc32)cc1C,·,80*,·,25,·
Cc1cccc(NC(=S)N=Nc2c(O)[nH]c3ccccc23)c1,-3,0,3,42*,6
O=[N+]([O-])c1ccc(O)c(C=Nc2ccc3nc(-c4ccccc4)[nH]c3c2)c1,71*,0,37,-362,64*
Oc1ccc(-c2csc(Nc3ncccn3)n2)cc1,37,4,56*,10,72*
N#C/C(=C\c1ccccc1O)C(=O)Nc1cccnc1,77*,-5,51*,3,75*
COc1ccc(S(=O)(=O)/N=C2\C=C(Nc3ccc(O)cc3)C(=O)c3ccccc32)cc1,93*,96*,95*,90*,87*
O=C(O)c1cccc(-c2ccc(/C=N/NC(=O)c3cccnc3)o2)c1,11,5,15,-272,2
O=C1CN(C(=O)CNC(=O)c2cccc(Cl)c2)c2ccccc2N1,-13,2,2,6,-2
Nc1ccc(Br)c2c1C(=O)c1ccccc1C2=O,-8,-2,2,·,12
Cn1c(COc2ccccc2)nnc1SCc1nc2ccccc2[nH]1,-27,-1,-3,-65,-3
Cc1ccc(-c2nnc(N(C)C(=O)C3CCCO3)s2)cn1 (stereo unspecified),-2,6,3,19,-1
COc1ccccc1N1CCN(C(=O)CSc2ncccc2-c2nc3ccccc3[nH]2)CC1,-6,22*,0,-278,1
Cc1cc(/C=C2\SC(=S)N(C)C2=O)c(C)n1-c1ccccc1O,87*,·,70*,-1,77*
Nc1cc(Cl)nc(N/N=C/c2ccc([N+](=O)[O-])cc2)n1,-3,-1,0,13,6
O=C(Nc1ccc(Cl)cc1Cl)c1ccc(-c2ccccc2)cc1,-23,2,-3,19,-1
CC(C)(C)NC(=O)NC(=O)Cn1ccsc1=N,-15,1,-3,10,3
SMILES,SENP6 inh,HSP90 refold inh,SENP8 block-1,SENP8 block-2,SENP7 block
N#Cc1c(N)sc(=S)c2c1CCN(Cc1ccccc1)C2,94*,·,96*,·,79*
CCN(CC)c1ccc(NS(=O)(=O)c2cn(C)c(=O)n(C)c2=O)c(C)c1,1,1,8,2,0
COc1ccc(S(=O)(=O)N(C)C[C@H]2Oc3ccc(NS(=O)(=O)c4cn(C)cn4)cc3C(=O)N([C@H](C)CO)C[C@@H]2C)cc1,-14,·,2,6,-2
COc1ccc(-c2nnc(-c3cc4ccccc4oc3=O)o2)cc1,-7,-3,-8,-349,3
O=C(Nc1ccon1)c1ccc(Br)s1,-17,5,-17,0,-17
Cc1ccc(C2CN=NC23CCc2ccccc2C3=O)cc1 (stereo unspecified),-1,17*,4,-107,6
O=C(NC1CCN(C(=S)NCc2ccco2)CC1)c1cccc(F)c1,-22,-6,-1,7,6
